# From PubChem BioAssay (Tox21)
# Unmarked numbers belong to inactive results. Where a call stands in place of a potency, no number is given. Calls of active or inactive are those of the source. Unless noted, calls come from the whole dose curve; as a rule, active = well fitted curve in the direction sought with a large enough effect in the repeat runs; inconclusive = weak or mixed curves; inactive = flat fitted curve, though single readings scatter.
# Columns and labels:
# [1] = qHTS assay to test for compound auto fluorescence at 535 nm (green) in HEK293 cells (AID 720680)
# [2] = qHTS assay to test for compound auto fluorescence at 460 nm (blue) in HEK293 cell free culture (AID 720681)
# In short: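 Test compounds were pinned into cell-free culture medium (DMEM with 10% FBS) and fluorescence was read directly at Ex/Em 405/460 nm. Signals were expressed as fluorescence equivalents of triamterene, with DMSO vehicle as control.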
# [3] = qHTS assay to test for compound auto fluorescence at 535 nm (green) in HEK293 cell free culture (AID 720682)
# In short: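 Cell-free medium (DMEM, 10% FBS) receives compound or DMSO by pintool. Plate read directly at Ex 485/Em 535 nm. Signal converted to fluorescein equivalency.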
# [4] = qHTS assay to test for compound auto fluorescence at 590 nm (red) in HEK293 cell free culture (AID 720683)
# In short: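 Tox21 10K library compounds were pinned into cell-free DMEM with 10% FBS and fluorescence was read at excitation 540 nm. Activity is expressed as Rose Bengal sodium equivalency.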
# [5] = qHTS assay to test for compound auto fluorescence at 590 nm (red) in HepG2 cell free culture (AID 720684)
# In short: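 Red fluorescence (540 nm excitation, 590 nm emission) was measured after compound transfer into cell-free MEM supplemented with 10% FBS. Values are equivalencies against Rose Bengal sodium.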
# [6] = qHTS assay to test for compound auto fluorescence at 460 nm (blue) in HepG2 cell free culture (AID 720685)
# In short: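 Compound (23 nL) or DMSO pinned into cell-free MEM with 10% FBS; blue fluorescence read at 405/460 nm excitation/emission, expressed as auto-fluorescence equivalency to triamterene.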
# [7] = qHTS assay to test for compound auto fluorescence at 535 nm (green) in HepG2 cell free culture (AID 720686)
# [8] = qHTS assay to test for compound auto fluorescence at 460 nm (blue) in HepG2 cells (AID 720687)
# In short: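 Cells (2,000/well in MEM with 10% FBS) attached overnight at 37 C, then were exposed to compound or DMSO for 1 hr at 37 C, 5% CO2. Fluorescence read at Ex/Em 405/460 nm, expressed as triamterene-equivalent signal.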
# [9] = biological target: Glucocorticoid receptor (Homo sapiens) (UniProt P04150); assay: qHTS assay to identify small molecule agonists of the glucocorticoid receptor (GR) signaling pathway (AID 720691; active = well fitted activation curve with a large enough effect in the signal ratio in the repeat runs, not every such curve was filed as active; inconclusive = weak or mixed curves, or effect the other way; inactive = no such curve, though single readings can be large or run the other way; the % refers to the signal ratio; note: potency is the fitted concentration of half-maximal effect)
# Chain of Glucocorticoid receptor (Homo sapiens) (P04150 whole entry, looked up): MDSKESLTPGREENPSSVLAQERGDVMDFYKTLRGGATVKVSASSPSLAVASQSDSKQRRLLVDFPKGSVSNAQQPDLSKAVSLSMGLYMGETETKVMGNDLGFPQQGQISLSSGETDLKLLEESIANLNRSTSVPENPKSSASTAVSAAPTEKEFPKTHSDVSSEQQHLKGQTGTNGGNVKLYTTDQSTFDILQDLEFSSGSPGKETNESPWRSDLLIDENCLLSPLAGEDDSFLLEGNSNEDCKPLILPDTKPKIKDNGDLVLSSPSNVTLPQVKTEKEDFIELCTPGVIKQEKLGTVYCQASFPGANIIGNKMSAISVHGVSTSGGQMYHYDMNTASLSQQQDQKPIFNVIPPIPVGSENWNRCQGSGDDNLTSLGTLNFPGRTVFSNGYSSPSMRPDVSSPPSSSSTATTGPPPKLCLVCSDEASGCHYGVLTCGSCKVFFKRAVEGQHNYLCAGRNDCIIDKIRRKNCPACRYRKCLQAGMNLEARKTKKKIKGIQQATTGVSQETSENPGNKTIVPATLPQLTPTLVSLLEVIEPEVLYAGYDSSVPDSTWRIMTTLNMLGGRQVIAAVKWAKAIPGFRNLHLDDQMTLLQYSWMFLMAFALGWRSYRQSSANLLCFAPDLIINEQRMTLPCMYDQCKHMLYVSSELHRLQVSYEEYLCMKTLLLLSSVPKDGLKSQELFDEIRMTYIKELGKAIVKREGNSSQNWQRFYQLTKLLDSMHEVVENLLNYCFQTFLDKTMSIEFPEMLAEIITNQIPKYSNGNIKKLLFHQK
# In short: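 GR-bla HeLa cells carrying a GRE-driven beta-lactamase reporter, exposed to compounds for 18 h at 37 C. Reporter activation read as fluorescence after 2 h with LiveBLAzer B/G FRET substrate at room temperature.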
# [10] = biological target: Glucocorticoid receptor (Homo sapiens) (UniProt P04150); assay: qHTS assay to identify small molecule antagonists of the glucocorticoid receptor (GR) signaling pathway (AID 720692; active = well fitted inhibition curve with a large enough effect in the signal ratio in the repeat runs, not every such curve was filed as active; inconclusive = weak or mixed curves, or effect the other way; inactive = no such curve, though single readings can be large or run the other way; the % refers to the signal ratio)
# In short: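 GR-bla HeLa cells carrying a GRE-driven beta-lactamase reporter received compound after 4 h plating, then dexamethasone (5 nM final). After 18 h at 37C, the FRET substrate was loaded for 2 h at room temperature and fluorescence read.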
Compound,outcome [1],outcome [2],outcome [3],outcome [4],outcome [5],outcome [6],outcome [7],outcome [8],Potency [9],Potency [10],"fluorescence, % of fluorescein [1]","fluorescence, % of fluorescent control [2]",activity change [3],"fluorescence, % of fluorescent control [4]","fluorescence, % of Rose Bengal [5]","fluorescence, % of fluorescent control [6]","fluorescence, % of fluorescein control [7]","fluorescence, % of fluorescent control [8]"
C[C@@H]1C[C@H]2[C@@H]3C[C@H](F)C4=CC(=O)C(Cl)=C[C@]4(C)[C@@]3(F)[C@@H](O)C[C@]2(C)[C@@]1(O)C(=O)CO,inactive,inactive,inactive,inactive,inactive,inactive,inactive,inactive,15.1 nM [inconclusive] (active),,,,,,,,,
CCC(C)(CCCC(C)C)OC(C)=O (stereo unspecified),inactive,inactive,inactive,inactive,inactive,inactive,inactive,inactive,inactive,inactive,,,,,,,,
COc1cc(C(=O)NCc2ccc(OCCN(C)C)cc2)cc(OC)c1OC,,,,,,,,,inactive,,-0.015% [at 18.6 µM],-0.119% [at 18.6 µM],-0.0621% [at 18.6 µM],0.0108% [at 18.6 µM],-0.58% [at 18.6 µM],-0.0208% [at 18.6 µM],0.123% [at 18.6 µM],0.157% [at 18.6 µM]
CCC(C(=O)NC(=O)NC(C)=O)c1ccccc1 (stereo unspecified),inactive,inactive,inactive,inactive,inactive,inactive,inactive,inactive,inactive,inactive,,,,,,,,
CCCCN(CCC(=O)OCC)C(C)=O,inactive,inactive,inactive,inactive,inactive,inactive,inactive,inactive,inactive,inactive,,,,,,,,
CCCCc1nc(Cl)c(CO)n1Cc1ccc(-c2ccccc2-c2nn[nH]n2)cc1,inactive,inactive,inactive,inactive,inactive,inactive,inactive,inactive,inactive,inactive,,,,,,,,
CC(C)C1CCC(O)CC1 (stereo unspecified),inactive,inactive,inactive,inactive,inactive,inactive,inactive,inactive,inactive,inactive,,,,,,,,
CCCCOCCOC(=O)COc1cc(Cl)c(Cl)cc1Cl,inactive,inactive,inactive,inactive,inactive,inactive,inactive,inactive,inactive,inactive,,,,,,,,
O=C(O)CC(C(=O)O)S(=O)(=O)O (stereo unspecified),inactive,inactive,inactive,inactive,inactive,inactive,inactive,inactive,inactive,inactive,,,,,,,,
CC1=NS(=O)(=O)c2cc(Cl)ccc2N1,inactive,inactive,inactive,inactive,inactive,inactive,inactive,inactive,inactive,inactive,,,,,,,,
CCCCCC(=O)OCCc1ccccc1,inactive,inactive,inactive,inactive,inactive,inactive,inactive,inactive,inactive,inactive,,,,,,,,
FB(F)F,inactive,inactive,inactive,inactive,inactive,inactive,inactive,inactive,inactive,inactive,,,,,,,,
CCCCc1ccc2c(n1)[C@@H](c1ccc(OC)cc1C[C@H](C)C(=O)O)[C@H](C(=O)O)[C@H]2c1ccc2c(c1)OCO2,inactive,inactive,inactive,inactive,inactive,inactive,inactive,inactive,inactive,inactive,,,,,,,,
Nc1ccccn1,inactive,inactive,inactive,inactive,inactive,inactive,inactive,inactive,inactive,inactive,,,,,,,,
CC(=O)N1C[C@H](O)C[C@H]1C(=O)O,inactive,inactive,inactive,inactive,inactive,inactive,inactive,inactive,inactive,inactive,,,,,,,,
NC(=O)Cc1cccc2ccccc12,inactive,inactive,inactive,inactive,inactive,inactive,inactive,inactive,inactive,inactive,,,,,,,,
COc1ccc2cc1Oc1cc3c(cc1OC)CC[N+](C)(C)[C@H]3Cc1ccc(cc1)Oc1c(OC)c(OC)cc3c1[C@@H](C2)[N+](C)(C)CC3,inactive,inactive,inactive,inactive,inactive,inactive,inactive,inactive,inactive,inactive,,,,,,,,
Nc1ccn([C@@H]2O[C@H](CO)[C@@H](O)[C@@H]2O)c(=O)n1,inactive,inactive,inactive,inactive,inactive,inactive,inactive,inactive,inactive,,,,,,,,,
C=CCCC(=O)O,inactive,inactive,inactive,inactive,inactive,inactive,inactive,inactive,inactive,inactive,,,,,,,,
C1CCC2=NCCCN2CC1,inactive,inactive,inactive,inactive,inactive,inactive,inactive,inactive,inactive,inactive,,,,,,,,
C[N+]12CCC(CC1)C(OC(=O)C(O)(c1ccccc1)c1ccccc1)C2 (stereo unspecified),,,,,,,,,inactive,,0.041% [at 18.6 µM],0.066% [at 18.6 µM],0.0169% [at 18.6 µM],0.0635% [at 18.6 µM],0.213% [at 18.6 µM],-0.0875% [at 18.6 µM],-0.0194% [at 18.6 µM],0.0552% [at 18.6 µM]
